Assay outcomes (PubChem)
LDHA inh: blocks human lactate dehydrogenase A. activity change, % (values are at about 110 or 230 µM). 480,000 tested, 0.15% active. P00338. purified LDHA, NADH/diaphorase-resazurin fluorescence; active compounds read low; in the data active = activity change below about -30%; inconclusive = mostly about -25% to -30%;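 note: plate controls were DMSO wells for no effect and wells without enzyme for full effect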
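Remaining NADH was detected by diaphorase (0.133 mg/mL) converting 37 µM resazurin to fluorescent resorufin, read at 0 and 20 minutes. The preceding 5-minute room-temperature reaction used 2 nM LDHA, 0.2 mM sodium pyruvate and 0.06 mM NADH at pH 7.4.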
Akt phos inh: blocks phosphorylation of Akt. Neuro2A IGF-stimulated pAkt S473 HTRF, 20 min; active compounds read low. 360,000 tested, 0.32% active. activity change, % for hits at 50 µM. AID 651550; in the data active = activity change below about -80%; inconclusive = mostly about -51% to -80%; note: % is set by controls: 0 for no effect and ±100 for the full control effect
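Neuro2A cells (4,500/well, DMEM with 0.5% FBS) were treated with compound at a single 50 µM final concentration, stimulated with 6 nM IGF for 20 min at 37 °C, and lysed. Phospho-Akt Ser473 was read by HTRF as 665/615 ratio ×10^4.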
D3 antag: antagonists of human D3 dopamine receptor. P35462. D3R cells, DiscoveRx beta-arrestin luminescence, antagonist mode; active compounds read low. max response, negative = inhibition, %. 360,000 tested, 2.5% active; in the data active = max response below about -50%; inconclusive = no clear call, values can overlap the other calls; note: % is set by controls: 0 for no effect and ±100 for the full control effect
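Cells plated overnight at 1500 cells/well, then exposed to library compounds with dopamine controls for 90 minutes at 37 degrees C. DiscoveRx reagent added for 30–60 minutes at room temperature; luminescence read, quantitative HTS format.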
DRD3 agonist: D3 dopamine receptor (human) agonism; D3R DiscoveRx beta-arrestin cells, luminescence, 90 min; max activation, %; P35462; 410,000 tested, 0.58% active; in the data active = max activation above about 30%; note: 0% is about no effect
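Agonist-mode cell screen: cells plated at 1500/well and incubated overnight at 37 °C, then exposed to library compounds for 90 min at 37 °C. Detection reagent was added for 30–60 min at room temperature, and luminescence was read.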
PI4K2A block: PI4K2A (human) kinase inhibition. purified PI4K2A, ADP-Glo luminescence, 1 h; active compounds read low. activity change, negative = inhibition, % at 76.9 µM. Q9BTU6. 420,000 tested, 0.13% active. AID 1346378; in the data active = activity change below about -50%; inconclusive = mostly about -30% to -49%;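 note: -100% = wells without enzyme as full effect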
Target sequence (Q9BTU6 whole entry, looked up): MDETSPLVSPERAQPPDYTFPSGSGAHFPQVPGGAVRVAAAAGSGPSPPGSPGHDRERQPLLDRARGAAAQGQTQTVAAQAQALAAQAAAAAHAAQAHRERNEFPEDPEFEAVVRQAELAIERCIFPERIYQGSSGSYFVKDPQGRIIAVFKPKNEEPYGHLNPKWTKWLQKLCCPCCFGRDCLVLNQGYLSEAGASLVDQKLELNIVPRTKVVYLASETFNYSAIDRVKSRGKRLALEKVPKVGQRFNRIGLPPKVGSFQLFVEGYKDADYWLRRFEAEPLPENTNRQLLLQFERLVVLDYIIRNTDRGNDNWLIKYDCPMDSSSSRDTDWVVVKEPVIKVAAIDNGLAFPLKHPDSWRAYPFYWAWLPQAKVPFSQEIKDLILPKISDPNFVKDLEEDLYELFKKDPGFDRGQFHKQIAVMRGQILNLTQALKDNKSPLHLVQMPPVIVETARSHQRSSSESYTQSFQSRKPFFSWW
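In this quantitative HTS, ADP production by PI4K2A was quantified luminescently after 1 h at ambient temperature; 100 microM adenosine served as plate-quality control.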
RGS4 inhibitor: blocks human RGS4-accelerated GTP hydrolysis; P49798; 390,000 tested, 0.039% active; Potency, µM (doses to about 114 µM), for the others: at the highest dose activity change, negative = inhibition, most hits filed as inhibitors; AID 504845; Transcreener GDP fluorescence polarization, RGS4-accelerated GTP hydrolysis; active = well fitted inhibition curve with a large enough effect; inconclusive = small, poorly fitted or top-dose-only effect; inactive = no such curve, though single readings can be large or run the other way; note: potency is the fitted concentration of half-maximal effect; % is set by controls: 0 for no effect and ±100 for the full control effect; nearly all actives have a fitted effect of over 75% in size
Target sequence (P49798 whole entry, looked up): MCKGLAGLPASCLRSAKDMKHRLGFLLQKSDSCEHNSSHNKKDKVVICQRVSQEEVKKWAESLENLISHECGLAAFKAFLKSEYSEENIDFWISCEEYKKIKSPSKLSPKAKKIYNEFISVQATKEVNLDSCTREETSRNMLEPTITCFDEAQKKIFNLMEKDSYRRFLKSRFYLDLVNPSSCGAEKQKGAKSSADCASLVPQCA
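MLSMR compounds (23 nl, pin-transferred) preincubated 10 min at room temperature with a 500nM (2x) first reagent, then RGS4 at 900nM (2x) plus Transcreener GDP mix added; fluorescence polarization (620/688 nm) read before and after 90 min at 30 °C.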
* marks the source's active call; other numbers are inactive results; i = inactive; ? = inconclusive; . = no result shown; [ ] = remark or other dose. Rows were chosen to be rich in hits. Some 2.8% of all compounds tested hit in one or more screens of this group.

SMILES | LDHA inh | Akt phos inh | D3 antag | DRD3 agonist | PI4K2A block | RGS4 inhibitor
CC(NS(=O)(=O)c1ccc(Cl)c(Cl)c1)C(=O)Nc1cccnc1 (stereo not drawn) | -8.6 | i | -56.6* | -5.3 | 1.0 | -0.5%
S=c1c2c(nc3nc[nH]n13)CCC2 | 1.6 | i | -24.6 | -9.6 | ? | 19.8%
Cc1cccc(C(=O)NCCCN(C)CC(F)(F)F)n1 | -30.7* | . | . | . | . | .
O=C(NC1CCN(Cc2ccccc2)CC1)c1ccccc1 | -5.7 | i | -80.7* | -19.3 | 0.9 | -7.8%
CC(=O)c1cccc(NC(=O)CSCc2ccccc2)c1 | -2.2 | i | -78.7* | -8.4 | -6.5 | 25.0%
S=c1[nH]nc(-c2cc(-c3ccccc3)n[nH]2)n1/N=C/C(Br)=C/c1ccccc1 | -18.1 | i | -66.7* | -15.8 | -10.3 | -25.7%
O=C(C1CCC(CNS(=O)(=O)c2cccc3nsnc23)CC1)N1CC=C(c2ccccc2)CC1 (stereo not drawn) | -1.4 | i | 179.5 | 60.0* | 4.0 | -27.0%
COc1ccc(-c2c(C)sc(NC(=O)c3ccnn3C)c2C#N)cc1 | -6.7 | i | 98.1 | 54.5* | -3.7 | -28.6%
C=CCn1c(SCc2c(C)noc2C)nc2ccccc2c1=O | -8.9 | i | -20.1 | -11.0 | 2.1 | 15.1%
COc1cc(/C=C2\SC(=Nc3ccc(Cl)c(C(=O)O)c3)NC2=O)c(Br)c(Br)c1O | -32.9* | i | 0.0 | 15.3 | -2.5 | ?
COc1ccc(C(=O)C2CCCN(Cc3c[nH]c4ccccc34)C2)c(OC)c1 (stereo not drawn) | -5.4 | i | -96.0* | -13.1 | 3.3 | 7.7%[11.4 µM]
COC(=O)C(NC=O)C12CC3CC(CC(C3)C1)C2 (stereo not drawn) | 3.5 | . | . | . | . | .
Cc1oc(-c2cccs2)nc1CC(=O)NCCc1cccs1 | -0.7 | . | . | . | . | .
Cc1ccccc1S(=O)Cc1ccc(C(=O)NC2CCN(Cc3ccccc3)CC2)o1 (stereo not drawn) | -4.5 | i | -21.9 | -22.9 | -2.3 | -24.9%[56.9 µM]
Cn1cnc([N+](=O)[O-])c1S(=O)(=O)Oc1ccccc1 | 2.9 | i | -83.8* | -14.9 | -3.7 | -24.0%
Cc1ccc(NC(=O)c2nc(S(=O)(=O)Cc3ccccc3)ncc2Cl)cc1 | -6.2 | i | -86.4* | -31.0 | -0.6 | ?
O=C(CSC1=NCCN1)Nc1cccc([N+](=O)[O-])c1 | -8.2 | i | -64.5* | -15.2 | -7.4 | -16.9%
COc1ccc(NS(=O)(=O)c2cc(C)ccc2OC)cc1OC | 0.2 | i | -58.0* | 9.9 | 4.6 | -15.6%
CC(C)Oc1cc2ccccc2cc1CNC[C@H]1O[C@@H](n2cnc3c(N)ncnc32)[C@H](O)[C@@H]1O | 0.5 | i | 28.8 | 11.6 | -4.2 | 21.5%
O=S(c1ccc2ccccc2c1)c1cnns1 (stereo not drawn) | 3.8 | i | -55.0* | -9.2 | 3.7 | -33.7%
CCOc1cc(C2C(C#N)=C(N)Oc3cc4c(cc32)OCO4)c(Br)cc1OC (stereo not drawn) | 22.4 | . | . | . | . | .
O=C(NCCCCCCCN1CCCCCCC1)C(C1CCCCC1)C1CCCCC1 | 2.2 | i | -64.6* | -28.7 | 1.2 | -30.2%
Cc1ccc(S(=O)(=O)NC(C)(C)CN2CCC(Cc3ccccc3)CC2)cc1 | -6.9 | i | -58.8* | -19.0 | 4.4 | -7.1%
C/C(=N\NC(=O)C(c1ccccc1)c1ccccc1)c1ccccn1 | -6.2 | i | -75.7* | -22.3 | -3.7 | -2.6%
CN(C)CCC(=O)N1C/C(=C/c2ccccc2)C(=O)/C(=C\c2ccccc2)C1 | -2.0 | i | -85.3* | -23.6 | -24.7 | ?
SMILES | LDHA inh | Akt phos inh | D3 antag | DRD3 agonist | PI4K2A block | RGS4 inhibitor
COc1cccc(Nc2cc(C)nc3ccc(Cl)cc23)c1 | 7.5 | . | . | . | . | .
Cc1ccc(C2Cc3ccccc3N2)cc1 (stereo not drawn) | 2.5 | . | . | . | . | .
O=C(NC1CCN(Cc2ccc(Cl)cc2)CC1)c1cn(-c2ccccc2)nc1-c1cccnc1 | -1.7 | i | -61.7* | -21.6 | -3.4 | 18.2%
COc1ccc2c(c1)/C(=C\c1cccc(/C=C3/C(=O)Nc4ccc(OC)cc43)n1)C(=O)N2 | 0.9 | i | -53.0* | -18.2 | -6.3 | ?
S=C(NN=C1C2CC3CC(C2)CC1C3)Nc1ccccc1 | -1.8 | i | -65.9* | 0.6 | 2.2 | -27.0%
COc1ccccc1/C=C/c1nc(C#N)c(N2CCN(Cc3ccccc3)CC2)o1 | -11.8 | . | . | . | . | .
CCN(Cc1ccccc1)c1ccc(N=Nc2nn(C)c(C)c2[N+](=O)[O-])cc1 | 2.2 | i | -50.8* | -11.7 | -1.6 | -26.6%
CN=c1scc(-c2ccc(F)cc2)n1/N=C/c1ccc(O)c(O)c1 | 19.0 | i | 0.9 | 94.6* | -15.3 | -16.4%
COc1cc(CN2CCN(Cc3ccc(SC)cc3)CC2)cc(OC)c1O | 0.9 | i | ? | -15.0 | 0.4 | 6.6%
COc1cc(C(=O)CCN(C)C)cc(OC)c1OC | -0.9 | . | . | . | . | .
Cc1ccnc(N/C=C(/Cl)C(=O)C(F)(F)F)c1 | -0.8 | . | . | . | . | .
O=C(C1CCCN(Cc2ccncc2)C1)N1CCc2ccccc2C1 (stereo not drawn) | -7.7 | i | -71.6* | -7.3 | 14.4 | 34.9%
Cc1cc(C)n(CC(=O)c2ccc(Cl)cc2)n1 | -6.6 | i | 15.2 | 0.6 | -4.4 | -26.8%
O=C(N/N=C/c1ccc(-c2ccccc2Cl)o1)c1ccccc1 | -4.7 | i | ? | -20.3 | 1.6 | 2.3%
CC(C)(C)[C@@H]1C=C(C(=O)N2CCOCC2)O[C@H](OCc2ccc(CO)cc2)C1 | -4.3 | i | -24.3 | -16.1 | 4.9 | -21.7%
O=[N+]([O-])c1ccc(O)c(C=NN2CCCCC2)c1 | -0.5 | i | -76.4* | -21.8 | 4.3 | .
C[C@H]1CN([C@@H](C)CO)C(=O)c2c(c3ccccc3n2C)-c2ccccc2CO[C@H]1CN(C)Cc1cccc(F)c1 | 5.5 | i | 4.1 | 0.8 | -3.6 | .
CN(C)C(=O)c1cn(-c2ccccc2)nc1-c1cc2ccccc2o1 | 0.2 | i | -16.2 | 18.2 | 2.0 | -3.6%
COC(=O)C1=C(C)NC(=O)CC1C(=O)Nc1ccc(F)c(Cl)c1 (stereo not drawn) | -20.0 | . | . | . | . | .
